About 83,000 compounds went through this panel and 20% of them were active in at least one assay; those are over-represented in the sample as a whole.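 Single-dose data. Exposure time 48 hours. Values below 10 considered active.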 The source made the active and inactive calls.
Test system: U251 CNS
Assay: NCI-60 one-dose screen, 48 h (100 = growth as untreated, 0 = no growth, -100 = all killed)
Settings: 10 µM unless noted

SMILES | growth
COc1cc2c(c(OC)c1OC)CCC(c1cccc(NC(=O)c3ccc(Br)cc3)c1)O2 (configuration not stated) | 90% (inactive)
N#Cc1nc(-c2ccc(F)cc2)oc1S(=O)(=O)N1CCCCC1 | 91.2% (inactive)
Clc1ccc(/C=N\N=C\c2ccc(Cl)c(Cl)c2)cc1Cl | 76.3% (inactive)
C1CCC([PH+](C2CCCCC2)C2CCCCC2[PH+](C2CCCCC2)C2CCCCC2)CC1.[Au].[CH-]1CCCCC1C1CCCC[N-]1 (configuration not stated) | -84.3% (active)
Cn1c(=O)c2nc(/C=C/c3ccccc3)c(=O)[nH]c2n(C)c1=S | 108% (inactive)
COc1ccc(/C=C(\C#N)n2nnc3cc(Cl)ccc32)cc1 | 5.37% (active)
O=C(CN1C(=O)NC2NC(=O)NC21)N/N=C/c1ccccc1[N+](=O)[O-] (configuration not stated) | 107% (inactive)
CCN(CC)CC(O)COc1c(Br)c(Br)c(Br)c2c1OC(C)(C)C2 (configuration not stated) | 85.6% (inactive)
CCCNc1nc2ccccc2c2c1S(=O)(=O)c1ccc(Cl)cc1C2=O | 1.6% (active)
CS(=O)(=O)Nc1cncc(-c2ccc3ncnc(Nc4cncc(Cl)c4)c3c2)c1 | 59.2% (inactive)
CN(C)c1ccc(C(=O)OCCCCCCl)cc1 | 99.7% (inactive)
CN(C)c1ccc(-c2c(C#N)c(N)nn2C(=O)c2ccc(NC(=O)c3ccccn3)cc2)cc1 | 99.3% (inactive)
COCCn1cc(-c2csc(-c3cn(C)c4ccc(Br)cc34)n2)c2cccnc21 | 51.4% (inactive)
CC1(C)COB(OCC(C)(C)COB2OCC(C)(C)CO2)OC1 | 98.2% (inactive)
Cc1c[n+](Cc2ccc3ccccc3c2)cn1Cc1ccc2ccccc2c1 | 8.55% (active)
Cn1cc(-c2csc(-c3c[nH]c4ccccc34)n2)c2cnccc21 | -25.2% (active)
CCOC(=O)C#Cc1c(C(=O)OCC)nnn1Cc1ccc([N+](=O)[O-])cc1 | 96.5% (inactive)
CCn1cc(C(=O)O)c(=O)c2cc(F)c(N3CCN(CC(=O)Nc4ccc(S(=O)(=O)Nc5nccc(C)n5)cc4)C(C)C3)c(F)c21 (configuration not stated) | 110% (inactive)
C=C1C(=O)O[C@H]2[C@H]1CC/C(COC(=O)/C=C\C(=O)NCc1ccc(Cn3c(=O)sn(CCI)c3=O)cc1)=C\CC[C@@]1(C)O[C@@H]21 | 70% (inactive)

SMILES | growth
CC1CN(S(=O)(=O)c2oc(-c3ccc(Cl)cc3)nc2C#N)CC(C)O1 (configuration not stated) | 89.6% (inactive)
Cc1ccc(C)n1-c1ccccc1-n1c(C)ccc1C | 102% (inactive)
CCCCCCC12CCC(=O)N1CCc1cncn12 (configuration not stated) | 100% (inactive)
CNC(=O)c1[nH]cc(-c2ccc(OC)cc2)c1-c1cc(OC)c2c(c1OC)OCO2 | 98.4% (inactive)
C#Cc1c2c(c(OC)c3c1OCO3)[C@H]([C@H]1OC(=O)c3c1ccc(OC)c3OC)N(C)CC2 | 87.9% (inactive)
C=CCc1c(O)c(C(=O)/C=C/c2ccccc2)c(OC)c2ccoc12 | 26.8% (inactive)
O=S(=O)(Nc1ccc(F)cc1F)c1ccc(-c2cnc(C3CC3)o2)cc1 | 26.6% (inactive)
CN1CCN(c2cc(Nc3cc(C4CC4)[nH]n3)nc(Nc3ccc(CC(=O)NCc4cccc(F)c4)cc3)n2)CC1 | 26% (inactive)
CC(C)(C)[Si](C)(C)OC1[C@@H](CNC(=O)NC(=O)NC(N)=O)O[C@@H](n2cnc3c(NC(=O)Nc4ccccc4)ncnc32)[C@H]1O[Si](C)(C)C(C)(C)C (some centres not stated) | 69.1% (inactive)
COc1ccc(OC)c(-c2nc(SCC(=O)c3ccc(C#N)cc3)[nH]c(=O)c2C#N)c1 | 103% (inactive)
COc1ccc(C(C)=O)cc1S(=O)(=O)Nc1c(N)nc(SC)[nH]c1=O | 111% (inactive)
CCOC(=O)C1=C(N)Oc2c(sc3c(F)cccc23)C1c1ccc(O)cc1 (configuration not stated) | 37.9% (inactive)
CCNCCNc1cc(-c2ccc(C(F)(F)F)cc2)c(C#N)c2nc3ccccc3n12 | -87.1% (active)
Cn1cc(-c2ccc3nc(-c4ccc(CC(=O)ONc5cc(C(C)(C)C)on5)cc4)cnc3c2)cn1 | 32.3% (inactive)
Cn1cc(C(=O)c2nc(-c3c[nH]c4ccccc34)no2)c2cc(F)ccc21 | 28.5% (inactive)
COc1ccc(CNc2c3ccccc3nc3ccccc23)cc1 | 36.5% (inactive)
O=[N+]([O-])c1cccc(-c2nc3cc4nc5ccccc5[nH]c4cc3n2)c1 | 98.2% (inactive)
COc1c(C(=O)Nc2ccc(C)c(Br)c2)ccc2ccccc12 | 96.2% (inactive)
